This is a sample that favours compounds with a hit; in the whole collection about 11% have one here.
3T3 cytotox: NIH 3T3 cell cytotoxicity; NIH 3T3 viability, CellTiter-Glo ATP luminescence, 48-72 h; Potency, µM (titrated, usually from 96.7 µM), for the others: top-dose activity change, negative = cytotoxicity, actives largely listed as inhibitors; 94,000 tested, 4.3% active; AID 1345082; note: % is set by controls: 0 for no effect and ±100 for the full control effect; nearly all actives have a fitted effect of over 55% in size
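Cells were seeded at 400 per well, treated with pin-transferred compound, and kept 48 or 72 hr at 37 °C before CellTiter-Glo addition and luminescence imaging of cellular ATP.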
HEK293 tox: HEK 293 cell cytotoxicity; Potency, µM (series often up to 115 µM), inactives show top-dose activity change, negative = cytotoxicity, actives largely listed as inhibitors; 94,000 tested, 6.6% active; HEK 293 viability, ATP luminescence (CellTiter-Glo), 48-72 h; note: % is set by controls: 0 for no effect and ±100 for the full control effect; nearly all actives have a fitted effect of over 60% in size
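HEK 293 cells at 250 cells/well were exposed to compounds by pintool transfer for 48 or 72 hr at 37 degree Celsius, 5% CO2. Viability was read as ATP-coupled luminescence with CellTiter-Glo after 10 min at room temperature.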
FLuc inh-1: Photinus pyralis luciferase inhibition; Potency, µM (titrated, usually from 115 µM), most hits filed as inhibitors; purified P. pyralis luciferase, luminescence, biochemical; 76,000 tested, 2.5% active; note: % is set by controls: 0 for no effect and ±100 for the full control effect; nearly all actives have a fitted effect of over 65% in size
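Purified 10nM P. pyralis luciferase with 10uM D-luciferin and 10uM ATP in 50mM Tris acetate pH 7.5, 10mM Mg acetate, 0.01% Tween-20, 0.05% BSA. qHTS titration; luminescence read by CCD imager.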
hNpr1 antagonist: blocks ANP-stimulated signaling of human Npr1 receptor; HEK293 hNpr1 GloSensor cGMP, ANP-stimulated luminescence; Potency, µM (top dose mostly 46.3 µM), without a hit: at the top dose activity change, negative = inhibition, most hits filed as inhibitors; 76,000 tested, 1.6% active; AID 1347048; calls by dose curve; note: % is set by controls: 0 for no effect and ±100 for the full control effect; nearly all actives have a fitted effect of over 60% in size
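HEK293 cells stably expressing human Npr1 and cGMP GloSensor pGS-40F, loaded 2 h with 2% GloSensor reagent, given compound 30 min at room temperature. Luminescence read before and 20 min after 0.1 nM hNppA.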
FLuc SDR -ATP: binders stabilizing firefly luciferase, without ATP. Potency, µM (doses to about 32.7 µM), inactives show at the highest dose activation (signal gain), actives largely listed as activators. 1,300 tested, 7.8% active. Purified FLuc-C-HiBiT, Nano-Glo HiBiT luminescence, no ATP. shares compounds with FLuc inh-1; note: nearly all actives have a fitted effect of over 55% in size
FLuc SDR ATP: binders stabilizing firefly luciferase, plus ATP; shares compounds with FLuc inh-1; purified FLuc-C-HiBiT + ATP, HiBiT complementation luminescence; Potency, µM (doses to about 32.7 µM), without a hit: top-dose activation (gain of signal), usual class: activators; 1,300 tested, 8.7% active; AID 1963319;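 note: signal reports ligand binding via conformational change of the enzyme rather than luciferase catalysis; % of control where 0% means no effect; nearly all actives have a fitted effect of over 55% in size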
FLuc inh-2: firefly luciferase enzyme inhibition | shares compounds with FLuc inh-1 | purified FLuc-C-HiBiT enzyme, luciferin luminescence | Potency, µM (titrated, usually from 32.7 µM), inactives show top-dose activity change, negative = inhibition, actives largely listed as inhibitors | 1,300 tested, 42% active | AID 1963320; note: % is set by controls: 0 for no effect and ±100 for the full control effect; nearly all actives have a fitted effect of over 70% in size
* = called active by the depositor; i = inactive; ? = inconclusive; / = not tested or not shown; ! = not confirmed by another sample; [ ] = remark or other dose. Unless noted, calls come from the whole dose curve; as a rule, active = well fitted curve in the direction sought with a large enough effect; inconclusive = small, poorly fitted or top-dose-only effect, or another doubt; inactive = no such curve, though single readings can be large; an effect the other way counts as inactive or inconclusive. Potency is the fitted concentration of half-maximal effect.

SMILES	3T3 cytotox	HEK293 tox	FLuc inh-1	hNpr1 antagonist	FLuc SDR -ATP	FLuc SDR ATP	FLuc inh-2
CCCCOc1nc(N)c2[nH]c(=O)n(CCCN(CCCN3CCOCC3)Cc3cccc(CC(=O)OC)c3)c2n1	/	/	/	/	11.7%	7.0%	4.1%
Cc1cc(C)cc(N2CCC(NC(=O)c3cc(F)cc(F)c3)C2=O)c1 (centres undefined)	-7.9%	?	i	-8.8%	/	/	/
COc1ccc(C(=O)N2CCCCCC2c2nc(-c3cccnc3)no2)cc1 (centres undefined)	-25.3%	?	i	-18.3%	/	/	/
COc1ccc(C(=O)NCCn2ccn3nc(-c4ccc(C)cc4C)cc3c2=O)cc1F	?	?	1.26µM*	?	31.8%	?	3.51µM*
Cc1ccc(-c2cc3c(=O)n(CCNC(=O)c4nn(C)c5ccccc45)ccn3n2)c(C)c1	?	?	1.41µM*	-24.3%	?	?	1.57µM*
O=C(COc1ccc(F)cc1)Nc1cccc(-c2nnc3n2CCCC3)c1	-23.7%	?	?	-21.0%	/	/	/
Nc1nc2c(ncn2COCCO)c(=O)[nH]1	/	/	/	/	17.7%	13.9%	-0.8%
CCN1C[C@H]2COc3ccc(C)cc3[C@H]2N(C(=O)c2ccccc2)CCC1=O	-23.8%	?	/	/	/	/	/
Cc1ccc(Cn2c(C3CCN(C(=O)c4ccc(C)c(F)c4)CC3)n[nH]c2=O)cc1	-11.8%	?	i	-3.2%	/	/	/
COc1ccccc1C(=O)Nc1cccc(-c2nnc3n2CCCC3)c1	-24.2%	-4.3%	?	3.2%	/	/	/
CCn1ncc(NC(=O)Cn2ncc3cc(-c4ccc(C)cc4F)ccc32)n1	-64.9%	-54.4%	14.1µM*	?	20.0%	12.5%	?
CN1CCc2c([nH]c3ccccc23)C12CCN(C(=O)c1ccnn1C)CC2	-12.7%	1.6%	i	0.0%	/	/	/
O=C(N[C@@H](Cn1cc(Cl)c(=O)[nH]c1=O)C(=O)O)C1CCC1	-20.2%[174 µM]	-1.1%[172 µM]	i	0.0%[70.6 µM]	/	/	/
O=C1Nc2ccccc2CC12CCN2Cc1ccc(F)cc1 (centres undefined)	-25.3%[138 µM]	?	i	0.0%[70.6 µM]	/	/	/
CC(Cc1cnccn1)Nc1ccc(-c2nc(-c3cccc(Cl)c3)no2)cn1 (centres undefined)	?	?	3.55µM*	?	13.6%	15.8%	?
O=C(Cc1cccc(F)c1)N1CCC(Cc2nncn2-c2ccccc2)CC1	?	2.3%	i	-1.0%	/	/	/
Cn1ncc2c(C(=O)NCc3cccc(C(F)(F)F)c3)cc(-c3ccc(C(F)(F)F)cc3)nc21	-1.7%	-7.2%	/	/	/	/	/
O=C(Cc1ccccc1Cl)Nc1cccc(-c2nnc3n2CCCC3)c1	-9.8%	-9.9%	i	2.0%	/	/	/
COc1ccc(-c2nc3ncccc3[nH]2)cc1	79.4µM*!	79.4µM*	12.6µM*	-17.4%[70.6 µM]	?	?	16µM*
CCN(CC)C(=O)c1cc(-c2ccccc2C(F)(F)F)nc2c1cnn2C	-18.3%	?	/	/	/	/	/
O=C(c1cccs1)N1CCC2(CC1)NCCc1c2[nH]c2ccccc12	?	?	i	-15.6%	/	/	/
Cc1ccc2c(n1)N(C)[C@H](CO)CCN(Cc1cccnc1)C2	-1.1%[174 µM]	2.2%[172 µM]	i	7.2%[70.6 µM]	/	/	/
Cc1ccc(-c2cc3c(=O)n(CCNC(=O)c4ccc(N(C)C)cc4)ccn3n2)cc1C	i	-2.7%	i	1.3%	/	/	/
Cc1ccc(-c2noc(-c3nc(-c4cccnc4)no3)n2)cc1	-6.4%	-1.1%	i	-0.1%	/	/	/
COc1cc(CNC(=O)c2ccc3c(c2)N(C)C2CCCN2C3=O)cc(OC)c1 (centres undefined)	-17.6%	-18.9%	i	0.0%	/	/	/
SMILES	3T3 cytotox	HEK293 tox	FLuc inh-1	hNpr1 antagonist	FLuc SDR -ATP	FLuc SDR ATP	FLuc inh-2
Cc1ccc(S(=O)(=O)N[C@H]2C[C@@H](c3nc(-c4ccccc4)no3)N(C)C2)cc1	-28.1%[174 µM]	?	?	1.4%[70.6 µM]	/	/	/
Cc1ccoc1C(=O)N[C@@H]1CN(c2ncccn2)C[C@H]1CO	-0.6%	-5.0%	i	3.9%	/	/	/
COc1ccc(NC(=O)c2cc3c(=O)[nH]c(C)cn3n2)cc1OC	-19.0%	?	7.08µM*	0.0%	?	?	9.89µM*
O=C(c1cccc(OC2CN(Cc3cccc(F)c3)C2)c1)N1CCOCC1	i	0.1%	i	6.6%	/	/	/
Cc1ccc(-c2noc(-c3nc(C(C)C)no3)n2)cc1	-4.6%	-10.0%	7.08µM*	-20.0%	10.2%	11.2%	?
CN(Cc1nccs1)Cc1cccn1C	-12.5%[174 µM]	?	i	-5.5%[70.6 µM]	/	/	/
Cc1cccc2c1nc1n2[C@@H](CNCc2ccc(C#N)cc2)COC1	?	?	i	?	/	/	/
Cc1ccc(OCc2nc(C3CN(C(=O)c4n[nH]c5ccccc45)C3)no2)cc1	20µM*	?	8.91µM*	?	?	?	8.81µM*
CCOc1ccc(CCCNC(=O)c2c(C)cc(C)n(C)c2=O)cc1OCC	0.3%	0.3%	i	7.5%	/	/	/
CC(=O)Nc1cccc(-c2ccc(COc3ccc4c(cnn4CCC(=O)O)c3)cc2)c1	?	?	0.708µM*	-13.3%[70.6 µM]	?	?	1.01µM*
Cc1cccc(NC(=O)C2(C)CCCCC(=O)N2)c1 (centres undefined)	i	5.7%	i	?	/	/	/
Cn1cnc(S(=O)(=O)N2CCCCC2c2noc(COCc3ccc(F)cc3)n2)c1 (centres undefined)	-16.3%	?	/	/	/	/	/
O=C(CCc1cccnc1)N1CC(CNc2ccccc2)C2(C1)CN(c1ccccc1)C2 (centres undefined)	?	?	i	-13.8%[70.6 µM]	/	/	/
O=C(Nc1nc2c(F)cc(F)cc2s1)c1ccc2c(c1)OCCO2	/	/	/	/	17.2%	15.4%	1.76µM*
CC(C)c1noc(-c2cn(C3CCN(C(=O)c4ccc(F)cc4)C3)nn2)n1 (centres undefined)	-26.5%	?	i	-5.4%	/	/	/
OC1(c2csc(CN3CCOCC3)n2)CCN(Cc2ccccc2F)CC1	-5.5%[174 µM]	i	i	-0.3%[70.6 µM]	/	/	/
CN1C[C@@H](NS(=O)(=O)c2ccc(C#N)cc2)C[C@H]1c1nc(-c2ccc(Cl)cc2)no1	?	?	10µM*	?	3.8%	4.1%	?
Cc1ccc2c(C(=O)N3CCCCCC3)cc(NC(=O)C3CCC3)cc2n1	?	1.4%	i	3.4%	/	/	/
O=C(c1ccc2nc(-c3cccnc3)oc2c1)N1CCCCC1	-3.8%[138 µM]	i	/	/	/	/	/
Cc1cccc(NC(=O)C2c3ccccc3C(=O)N(CC(C)C)C23CCCC3)n1 (centres undefined)	?	?	i	-9.6%	/	/	/
